Compound activity from PubChem BioAssay.
Only some compounds are listed: those with a hit (about 1.6% of all), similar ones and a draw of the others.
PERK inhibitor = inhibitors of human PERK kinase; 220,000 tested, 0.17% active; Q9NZJ5; inhibition, % at 5.6 µM; CHO PERK-DD fusion, SEAP luminescence translation reporter; AID 1416;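 active = inhibition above the mean inhibition of all tested compounds plus 3 SD, set separately per screening campaign, cut at about 2.9% in these data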;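 note: PERK kinase domain activated by AP20187 dimerizer at 100 nM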
MLLE-PAM2 inh = blocks PAM2 peptide binding to the PABP1 MLLE domain; inhibition, % at 20 µM; 360,000 tested, 0.36% active; P11940; GST-MLLE / FITC-PAM2 fluorescence polarization; AID 588489; in the data active = inhibition above about 35%, passing the limit was not always enough
eIF4H inh = inhibitors of RNA binding by human eIF4H; Q15056; AID 2012; inhibition, % at 35 µM; eIF4H fluorescence polarization binding assay; 290,000 tested, 0.94% active;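 note: calls also rest on retests at 20 µM and on dose response follow-up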
PABP FP inh = PABP-poly(A) binding inhibition | P11940 | PABP-poly(A) RNA binding, fluorescence polarization | inhibition, % at 35 µM | 290,000 tested, 1% active;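 note: calls also rest on retests at 20 µM and on dose response follow-up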
eIF4E-4G inh = blocks eIF4E binding to eIF4G | 220,000 tested, 0.37% active | P63073+Q04637 | AID 782 | TR-FRET eIF4E-eIF4GI(517-606) binding, 2 h | inhibition, % at 21.7 µM;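 active = inhibition above about 30%, limit read from the data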
A number is an active result; - = inactive; ? = inconclusive; . = not tested or not shown; + = active, no number; [ ] = another dose, or the depositor's remark. Unless noted, the rule behind the calls is not given here.

SMILES	PERK inhibitor	MLLE-PAM2 inh	eIF4H inh	PABP FP inh	eIF4E-4G inh
CC(C)c1ccccc1	.	-	.	.	.
CC(=O)Nc1ccc(S(=O)(=O)NCCSc2ccccn2)cc1	-	-	60	40	47[fluorescence artefact?]
N#C/C(=C(/O)COC(=O)c1ccccc1O)c1nc2ccccc2s1	-	-	-	19.9	-
COc1ccccc1N1CCN(C(=O)CCc2ccc(S(=O)(=O)NCC(C)C)cc2)CC1	-	-	-	-	-
O=C(CC1SC(N2CCOCC2)=NC1=O)Nc1ccccc1Cl (stereo unspecified)	.	-	.	.	.
Cc1nc(NCc2ccco2)c2c3c(sc2n1)CCC3	-	-	-	-	-
NC(=O)NC(=O)COC(=O)c1ccc(Cl)c(S(=O)(=O)N(Cc2ccccc2)c2ccc(Cl)cc2)c1	-	-	-	16.3	-
COC(=O)c1cc([N+](=O)[O-])c(C)c(C)n1	.	-	.	.	.
COc1ccc2nc(NC(=O)CSc3nnc(C)n3N)sc2c1	4.7	-	-	-	-
Cc1ccccc1CNC(=O)c1ccc(Cl)c([N+](=O)[O-])c1	-	-	-	-	-
CCOC(=O)c1c(CSc2ccc(C)cc2)n(C)c2cc(Br)c(O)c(CN(C)C)c12	-	100	-	-	-
CCC(=O)NCCc1nc2ccccc2n1Cc1ccccc1	-	-	-	-	-
O=C(O)c1ccc(-n2cccc2/C=C2/NC(=O)N(c3cccc(Cl)c3)C2=O)cc1	-	-	-	-	38.4
CCCCc1nc2cc(C(=O)NC(C)c3cnn(C)c3)ccc2o1 (stereo unspecified)	.	-	-	-	.
CC(NC=C1C(=O)OC(C)(C)OC1=O)C(=O)O (stereo unspecified)	3.3	-	-	-	-
Cn1nc2c(c1C(=O)N1CCCC(C(=O)c3cc(F)ccc3F)C1)CCCC2 (stereo unspecified)	-	-	-	-	-
C/C(=N\N=C1/SC(CC(=O)O)C(=O)N1c1ccccc1)c1ccc(C)cc1 (stereo unspecified)	.	-	-	-	.
Cc1ccc(S(=O)(=O)n2nc(OC(=O)C3CCCCC3)cc2N)cc1	-	-	-	-	-
CCN(Cc1ccc(OC)c(F)c1)C(=O)c1cc2ccccc2o1	.	-	-	-	.
O=C(O)CCSc1nnc(SCC(=O)NCC(F)(F)F)s1	-	-	-	-	56
O=C(O)c1ccc(Cn2cnc3cccnc32)cc1	.	43	-	-	.
O=C(C1CCCN(S(=O)(=O)c2cccc3cccnc23)C1)N1CCN(c2ccc(F)cc2)CC1 (stereo unspecified)	-	-	-	-	-
Cc1ccc(S(=O)(=O)N2CCC(C(=O)NNC(=O)c3ccccc3)CC2)cc1	-	-	56	+	-
O=C(N/N=C/c1ccc([N+](=O)[O-])o1)c1cc(-c2cccc(Br)c2)nc2ccccc12	-	-	56	-	-
Cc1ccc(-c2nn(-c3ccccc3)cc2C(=O)O)o1	-	.	101.9	+	-
SMILES	PERK inhibitor	MLLE-PAM2 inh	eIF4H inh	PABP FP inh	eIF4E-4G inh
S=C1SCN(Cc2cccnc2)CN1Cc1ccccc1	-	-	-	-	-
CC(C)n1cnnc1SCC(=O)NCC(=O)Nc1ccc(F)cc1	.	-	.	.	.
Cc1cc(C)cc(NC2=CC(=O)CC(c3ccco3)C2)c1 (stereo unspecified)	-	-	-	-	-
CC1CN(C(=S)c2cccc([N+](=O)[O-])c2)CC(C)O1 (stereo unspecified)	-	38.9	-	-	-
O=C(O)Cc1csc(-c2ccccc2)n1	-	-	7.1	-	-
c1ccc2[nH]cnc2c1	.	-	.	.	.
CCOC(=O)CSc1ccc(S(=O)(=O)N2CCCC2)cc1[N+](=O)[O-]	-	-	+	55	-
COc1ccc2c(c1)c(=O)oc1cc(O)ccc12	3.4	-	-	-	-
CCNC(=O)c1c(N)sc2c1CCCCC2	-	.	62	92	-
COc1ccccc1-c1nnc(NC(=O)CCS(=O)(=O)c2ccccc2)o1	.	-	-	-	.
Cn1cnc(S(=O)(=O)Nc2cc(-c3ccc(Cl)cc3)nn2C)c1	-	-	-	-	-
CN(C)c1cccc(C(=O)OCc2cc(=O)oc3cc(O)ccc23)c1	-	-	87.7	69.7	-
COC(=O)c1scc(C)c1N1C(=O)c2ccccc2C1=O	2.9	-	-	-	-
CCN(CC(=O)NCc1ccc(Cl)cc1)C(=O)CNS(=O)(=O)c1ccc(NC(C)=O)cc1	.	40.9	-	-	.
Oc1ccc(/C=N/N2CCOCC2)c(O)c1O	-	-	98	+	-
CC1(c2ccc(Cl)cc2)NC(=O)N(CC(=O)Nc2ccc(F)cc2)C1=O (stereo unspecified)	.	-	-	-	.
CC(C)C(NC=C1C(=O)OC(C)(C)OC1=O)C(=O)O (stereo unspecified)	-	-	-	-	.
Cc1oc2c(cc(NS(=O)(=O)c3ccc(C(C)C)cc3)c3ccccc32)c1C(=O)O	.	-	66	64	.
COc1cccc(-c2nc(=S)c3c(o2)CCCC3)c1	-	45.3	-	-	-
COc1ccc(CCCC(=O)N/N=C/c2ccccc2OC)cc1	-	-	+	63	-
CCCCOc1ccc(C(=O)CCN2CCOCC2)cc1	-	-	-	-	-
Nc1cc(-c2cccc(Br)c2)nn1Cc1ccccc1	-	-	+	-	-
CC(=O)N(c1nc(CCl)cs1)c1ccc(C)cc1C	-	-	-	-	-
COC(=O)c1ccc(CSc2nc(-c3ccccc3)cs2)o1	-	-	-	-	-
O=C(Nc1ccccc1F)NC1CCN(Cc2nnnn2Cc2ccc(F)cc2)CC1	-	-	-	-	-
SMILES	PERK inhibitor	MLLE-PAM2 inh	eIF4H inh	PABP FP inh	eIF4E-4G inh
CC(=O)c1cnc2cc(-c3ccc(C)cc3)nn2c1C	-	-	-	-	-
Cc1ccc2ccccc2c1Cn1c(-n2ccnc2)nc2c1c(=O)n(C)c(=O)n2C	-	-	-	-	-
CCN1CCN(c2c(Cl)cccc2NC(=O)c2ccc3nsnc3c2)CC1	-	-	-	-	-
NC(=S)N=Nc1c(O)[nH]c2cc(F)c(F)cc12	-	40	-	-	-
COc1ccc(C2c3cc(OC)c(OC)cc3CCN2C(=O)c2ccccc2)cc1OC (stereo unspecified)	.	-	-	-	.
O=c1oc2c3c4c(cc2s1)CCCN4CCC3	-	74	122	122	-
CN(C)S(=O)(=O)N(CC(=O)NCc1ccccc1)c1ccccc1	-	-	-	-	-
CN(C)CC(O)COc1ccc(-c2ccc(C#N)cc2)cc1 (stereo unspecified)	-	.	-	-	-
O=C(O)COc1ccc2c(c1)O/C(=C\c1ccco1)C2=O	.	-	76.6	54.3	.
CCc1cc(=O)oc2cc(C)cc(OCC(=O)NCc3cccnc3)c12	.	-	79	-	.
O=C(O)C1Nc2c(C(F)(F)F)ccc(Cl)c2C2C=CCC12 (stereo unspecified)	.	-	-	-	.
C=CCn1c(CNC(=O)c2ccco2)nnc1SCC(=O)c1ccccc1	-	-	-	-	-
Cc1[nH]nc2c1C(c1ccc(F)cc1)C(C#N)=C(N)O2 (stereo unspecified)	-	-	-	-	-
Cc1sc2ncnc(NCc3ccco3)c2c1C	-	-	66.0	44.9	-
CCOc1ccc(N2CC(C(=O)Nc3cccc(S(=O)(=O)NC4=NCCC4)c3)CC2=O)cc1 (stereo unspecified)	-	-	-	-	97
